For 38 compounds, growth inhibition results are on record in PubChem BioAssay (NCI).

Test [1] can be described thus: NCI Yeast Anticancer Drug Screen. Data for the rad50 strain (AID 155).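 Note: 0% = growth of vehicle-only cultures of the same strain.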 Conditions: S. cerevisiae rad50 strain growth inhibition; at 50.0 µM; active compounds read high. Put shortly: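 Vehicle-treated cultures provide the reference for the growth inhibition reported for compound-exposed, repair-deficient yeast.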
The nature of test [2]: NCI Yeast Anticancer Drug Screen. Data for the mec2-1 strain (AID 157). Particulars: S. cerevisiae mec2-1 strain, at 50.0 µM, active compounds read high. An outline of the steps:
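Strain: mec2-1 (DNA repair/cell cycle alteration). Compound exposure, then growth measured; inhibition expressed relative to vehicle.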

The nature of test [3]: NCI Yeast Anticancer Drug Screen. Data for the sgs1 mgt1 strain (AID 161).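 Note: 0% = growth of cultures given vehicle only.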 Conditions: S. cerevisiae sgs1 mgt1 strain, at 50.0 µM, active compounds read high. Put shortly: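 Test agents were incubated with a DNA-repair-mutant yeast strain. Growth was then read and compared against vehicle-treated controls.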
Test [4] is described as follows: NCI Yeast Anticancer Drug Screen. Data for the cln2 rad14 strain (AID 165).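 Note: 0% = growth equal to vehicle treated cultures.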 Particulars: S. cerevisiae cln2 rad14 strain, at 50.0 µM, active compounds read high. Put shortly: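 Compounds are applied to the cln2 rad14 yeast strain, and growth is then compared with that of vehicle-treated cultures to give inhibition.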
The nature of test [5]: NCI Yeast Anticancer Drug Screen. Data for the bub3 strain (AID 167). Particulars: S. cerevisiae bub3 mutant strain, at 50.0 µM, active compounds read high. An outline of the steps: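 Mutant yeast screening strain plus compound; vehicle-treated cultures serve as the 0% inhibition reference.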
A short description of test [6]: NCI Yeast Anticancer Drug Screen. Data for the mlh1 rad18 strain (AID 175). Conditions: S. cerevisiae mlh1 rad18 strain growth inhibition; at 50.0 µM; active compounds read high. An outline of the steps: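 Read-out is yeast growth inhibition, calculated against vehicle-only controls. The compound was applied to a strain engineered with DNA damage repair alterations.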

The panel holds about 79,000 compounds, 15% with a hit somewhere; the sample as a whole holds those more often. Values without a mark were called inactive. Calls of active or inactive are those of the source. Cut-off read from the data, not from the text of the source: active = growth inhibition above about 70%; inactive = the rest.

For the compound `CC[n+]1c(-c2ccccc2)c2cc(N)ccc2c2ccc(N)cc21` (tested in a mixture with another compound), the growth inhibition is 98.5% (active) in test [1]; 88.8% (active) in test [2]; 95% (active) in test [3]; 54.5% in test [4]; 74.9% (active) in test [5]; 85.5% (active) in test [6].

For `[Se]=[Nb]=[Se]`, the growth inhibition in test [1] is -5.8%; in test [2] it was -6.55%; in test [3], -18.3%; in test [4], -5.1%; in test [5] it was -27.1%; in test [6], -28.5%.

For the compound `CC1=CC(C)=Nc2ccc(C)cc2N1`, the growth inhibition was -2.65% in test [1]; -0.6% in test [2]; -5.95% in test [3]; -2.65% in test [4]; -6% in test [5]; 22.2% in test [6].

As for `c1ccc2c(c1)sc1sc3ccccc3[n+]12`, the growth inhibition is 5.05% in test [1]; -5.65% in test [2]; 1.8% in test [3]; 3% in test [4]; 3.2% in test [5]; -23.4% in test [6].

For `CC(=O)C(C(C)=O)C(C)=O.CC(=O)C(C(C)=O)C(C)=O.CC(=O)C(C(C)=O)C(C)=O.[Cr]`, the growth inhibition was 25.2% in test [1]; 2.8% in test [2]; 11.2% in test [3]; 7.25% in test [4]; -3.6% in test [5]; 5.25% in test [6].

As to `O=[N+]([O-])c1ccc(/C=C/C=C\c2ccc(S(=O)(=O)F)cc2Cl)cc1`, the growth inhibition in test [1] was 2.55%; in test [2] it was 25.2%; in test [3], 16%; in test [4], 1.85%; in test [5], 10.2%; in test [6] it was 16.3%.

For the compound `CC1C(=O)OC2CC[N+]3([O-])CC=C(COC(=O)C(C)(O)C1(C)O)C23` (stereo not drawn), the growth inhibition in test [1] is -0.6%; in test [2], -37.2%; in test [3], -14.7%; in test [4], -5.25%; in test [5], -9.25%; in test [6], -84.4%.

On to `CO[C@@]12[C@@H]3N[C@@H]3CN1C1=C(C(=O)C(NCC3CCCO3)=C(C)C1=O)[C@@H]2COC(N)=O` (stereo partly drawn), for which the growth inhibition was 24.9% in test [1]; 16.6% in test [2]; 6.25% in test [3]; 17.1% in test [4]; 3.95% in test [5]; 23.6% in test [6].

For `O=[N+]([O-])c1cc(Cl)ccc1O`, the growth inhibition in test [1] is 0.2%; in test [2], -5.65%; in test [3] it was -6.5%; in test [4], 14.2%; in test [5], -7.15%; in test [6] it was 3.75%.

`CCc1cccc(C(C)C)c1NC(=O)C(=O)C1C(=O)NC(=O)NC1=O`: the growth inhibition in test [1] was -40.1%; in test [2] it was -12.2%; in test [3] it was -9.45%; in test [4], 18.1%; in test [5], -10.6%; in test [6], -31.4%.

Take `Cc1cc(C)n(SC(Cl)(Cl)Cl)n1`: the growth inhibition was -12.3% in test [1]; 28.3% in test [2]; -15.3% in test [3]; -4.6% in test [4]; 7.45% in test [5]; -13.7% in test [6].

Take `CC(C)(C)C1=C(Br)C(OC(=O)C(F)(F)F)(C(C)(C)C)OP1(=O)c1ccccc1` (stereo not drawn): the growth inhibition is 1.55% in test [1]; 12.2% in test [2]; -22.9% in test [3]; 30.9% in test [4]; -10.3% in test [5]; -7.2% in test [6].

Take `CCCCCCC1C(=O)NC(=O)NC1=O`: the growth inhibition in test [1] is -4.25%; in test [2] it was -15.1%; in test [3], -8%; in test [4] it was -7.75%; in test [5] it was 2.6%; in test [6], -12.3%.

Take `CC1=CC(=O)NP(=O)(Oc2ccc(C)cc2)N1` (stereo not drawn): the growth inhibition in test [1] is -7.7%; in test [2] it was 16.1%; in test [3], -4.65%; in test [4], -0.75%; in test [5], -25.3%; in test [6] it was -4.4%.

For the compound `CCNC(Cc1ccccc1)C1CCCO1` (stereo not drawn), the growth inhibition was 3.15% in test [1]; -0.35% in test [2]; -15.6% in test [3]; 2% in test [4]; -18.4% in test [5]; -27.9% in test [6].

`O=C1NC(=O)C(Br)C(=O)N1` (tested in a mixture with another compound): the growth inhibition is -8.5% in test [1]; 8.95% in test [2]; 0.5% in test [3]; -19.6% in test [4]; -1.95% in test [5]; -0.3% in test [6].

Consider `CO/C=C/c1ccc2c(c1)OCO2`, for which the growth inhibition in test [1] is 34.6%; in test [2], 25.5%; in test [3] it was 16.7%; in test [4] it was 10.2%; in test [5], 12.7%; in test [6] it was -10.8%.

Turning to `CN1CC=C(c2cccn2C)CC1`, the growth inhibition in test [1] is -24.2%; in test [2] it was -24.9%; in test [3], -6.45%; in test [4], 4.05%; in test [5] it was -10.4%; in test [6], -37.8%.

Turning to `CCCCC(Br)C(=O)OCC` (stereo not drawn), the growth inhibition in test [1] is 26.1%; in test [2], 6.55%; in test [3] it was -26.5%; in test [4] it was -11.6%; in test [5] it was 10.9%; in test [6], 11.8%.

As for `C[CH2][Sn]([CH2]C)([O]c1cccccc1=O)[O]c1cccccc1=O`, the growth inhibition in test [1] is 87.1% (active); in test [2] it was 18.8%; in test [3], 94.2% (active); in test [4] it was -15.6%; in test [5], 7.8%; in test [6] it was 52.5%.

As to `COc1ccc2c(c1OC)C[C@@H]1c3c(cc4c(c3-2)OCO4)CCN1C`, the growth inhibition was 21.2% in test [1]; -30.2% in test [2]; -23.6% in test [3]; -14.6% in test [4]; -0.6% in test [5]; -56.5% in test [6].

As for `CC(C)N(N=O)C(C)C`, the growth inhibition was 13.7% in test [1]; -4.6% in test [2]; 6.85% in test [3]; 1.9% in test [4]; 0.95% in test [5]; 16.5% in test [6].

As to `CCN1CC2(CO)CCC(OC)C34C5CC6C(OC)CC(O)(C5C6OC)C(O)(C(OC)C23)C14` (stereo not drawn), the growth inhibition in test [1] is 1.95%; in test [2], -16.6%; in test [3], 2.7%; in test [4] it was 9%; in test [5], -12.6%; in test [6], 6.75%.

Regarding `O=P1(N2CCOCC2)OC(c2ccccc2)=CCN1c1ccc(Cl)cc1` (stereo not drawn), the growth inhibition in test [1] is -8.9%; in test [2], 1.3%; in test [3] it was -1.85%; in test [4], -20.1%; in test [5], 5.2%; in test [6] it was 6.55%.

On to `COc1cc(C(=O)O)cc(OC)c1OC`, for which the growth inhibition in test [1] is -19.9%; in test [2], -19.6%; in test [3], -23.1%; in test [4], -26.8%; in test [5], 2.05%; in test [6], -9.95%.

With `O=S(=O)(F)c1cc(Cl)c(S)cc1Cl`, the growth inhibition in test [1] was 7.75%; in test [2], -1.85%; in test [3], 4.2%; in test [4], 16.1%; in test [5], -1.55%; in test [6], -2.45%.

Consider `CC(=O)C1(c2ccccc2)CCCN(C)CC1` (stereo not drawn), for which the growth inhibition is -7.8% in test [1]; -8.95% in test [2]; 8.2% in test [3]; 1.35% in test [4]; 3.45% in test [5]; -3.45% in test [6].

Take `O=C(O)C(O)C(O)C(O)C(O)C(O)C(O)CO` (stereo not drawn): the growth inhibition in test [1] was -18.1%; in test [2] it was -6.95%; in test [3], -33.4%; in test [4], -73.5%; in test [5], 3%; in test [6], 2.95%.

Regarding `N#CCCCCCBr`, the growth inhibition was 1.05% in test [1]; -19.1% in test [2]; 23% in test [3]; 10.8% in test [4]; 17.9% in test [5]; 19.4% in test [6].

For the compound `O=[N+]([O-])c1ccc([Se]c2ncccn2)c([N+](=O)[O-])c1`, the growth inhibition is -14.8% in test [1]; 1.95% in test [2]; -19.4% in test [3]; -8.75% in test [4]; -3.15% in test [5]; 0.5% in test [6].

On to `Cc1cc(NN=O)nc(C)n1`, for which the growth inhibition in test [1] is -3.05%; in test [2], -4.05%; in test [3] it was -1.35%; in test [4], -14.4%; in test [5], -1.8%; in test [6] it was 5.7%.

Take `CCOP(=S)(OCC)OCC1OC(OC)C2OC(C)(C)OC12` (stereo not drawn): the growth inhibition is -26.2% in test [1]; 1.9% in test [2]; -2.45% in test [3]; -35.4% in test [4]; 11.8% in test [5]; 4.4% in test [6].

As to `CO[C@H]1Nc2c(ccc(C)c2O)C(=O)N2C=C(/C=C/C(N)=O)C[C@@H]12`, the growth inhibition in test [1] was 89.2% (active); in test [2] it was 91.5% (active); in test [3], 90% (active); in test [4] it was 90.2% (active); in test [5], 90.3% (active); in test [6], 87.3% (active).

On to `CS(=O)(=O)Cl`, for which the growth inhibition in test [1] was 7.65%; in test [2] it was -26.9%; in test [3] it was 16.4%; in test [4], 13.1%; in test [5], -4.85%; in test [6], 0%.

Consider `O=C(O)[C@@H]1C2CCC(C[C@@H]1O)N2C(=O)c1ccccc1` (stereo partly drawn), for which the growth inhibition in test [1] was -12.8%; in test [2] it was -3.55%; in test [3], 2.85%; in test [4], -33.5%; in test [5], -15.4%; in test [6] it was -1.2%.

As for `NCC(O)c1ccc2c(c1)OCO2` (stereo not drawn), the growth inhibition in test [1] is -48.8%; in test [2], -12.7%; in test [3], -11.3%; in test [4], -31.4%; in test [5] it was -1.4%; in test [6], -8.65%.

Consider `COC(=O)C1=C(N2CCCC2)C2c3ccccc3SC12C(=O)OC` (stereo not drawn), for which the growth inhibition in test [1] was 20.1%; in test [2] it was 10.8%; in test [3], -0.25%; in test [4], 0.7%; in test [5], 14.2%; in test [6], 9.3%.

In the case of `CC(C)c1cc2c(cc1O)C1(C)CCCC(C)(C)C1CC2=O` (stereo not drawn), the growth inhibition in test [1] was 27.4%; in test [2], 32.3%; in test [3], 19.9%; in test [4], 22.4%; in test [5], 27.9%; in test [6], 34.6%.
